The supplement of paper PMC6607015
Where a name gives a salt, the structure may show the parent alone.

tested on: A431; assay: whole-cell filipin (free cholesterol) integrated intensity, Z-score; higher = more cholesterol staining; conditions: compound concentration in added solution (µM; 5 µl added to 20 µl cells): 10; 18 h
In short: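 Duplicate 384-well imaging plates were prepared with 5 µl of 10 µM compound solution per well, and 3,500 HeLa MZ or A431 cells in 20 µl were added on top. Following 18 h of incubation and fixation in 4% PFA, cells received 6C4 anti-LBPA antibody, filipin, propidium iodide and CellTracker green. Four images per well at 20× were segmented in MetaXpress to yield per-cell integrated LBPA or filipin intensity, whole-cell or within LBPA endosomes. These intensities are reported as Z-scores normalised in AcuityXpress.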

SMILES	whole-cell filipin (z-score)
O=c1cc(-c2ccc(O)c(O)c2)oc2cc(O)cc(O)c12 [Luteolin]	-0.523
CC(C)(O/N=C(\C(=O)N[C@@H]1C(=O)N2C(C(=O)[O-])=C(C[n+]3ccccc3)CS[C@H]12)c1csc(N)n1)C(=O)O [Ceftazidime pentahydrate]	-0.451
CC(=O)OCC(=O)[C@@]1(OC(C)=O)[C@@H](C)C[C@H]2[C@@H]3C[C@H](F)C4=CC(=O)C=C[C@]4(C)[C@@]3(F)[C@@H](O)C[C@@]21C [Diflorasone Diacetate]	-0.254
CN(C)CCn1nnnc1SCC1=C(C(=O)O)N2C(=O)[C@@H](NC(=O)Cc3csc(N)n3)[C@H]2SC1 [Cefotiam hydrochloride]	-0.797
CCCOc1ccc(C(=O)OCCN(CC)CC)cc1N [Proparacaine hydrochloride]	-0.369
COc1ccc(NS(=O)(=O)c2ccc(N)cc2)nn1 [Sulfamethoxypyridazine]	-0.449
CCC(=O)O[C@]1(C(=O)SCF)[C@H](C)C[C@H]2[C@@H]3C[C@H](F)C4=CC(=O)C=C[C@]4(C)[C@@]3(F)[C@@H](O)C[C@@]21C [Fluticasone propionate]	0.193
O=C(O)CCNC(=O)c1ccc(/N=N/c2ccc(O)c(C(=O)O)c2)cc1 [Balsalazide Sodium]	-0.213
CC(C)(C)NC[C@H](O)c1ccc(O)c(CO)c1 [Levalbuterol hydrochloride]	0.171
NC(CO)C(=O)NNCc1ccc(O)c(O)c1O (configuration not stated) [Benserazide hydrochloride]	-0.376
Cc1ccc(NC(=O)c2ccc(CN3CCN(C)CC3)cc2)cc1Nc1nccc(-c2cccnc2)n1 [Imatinib]	2.96
Cc1cc2c(cc1S(N)(=O)=O)S(=O)(=O)CCC2 [Meticrane]	-0.803
O=C1O[C@H]([C@@H](O)CO)C(O)=C1O [Ascorbic acid]	-0.369
N=C(N)NCC1COC2(CCCCC2)O1 (configuration not stated) [Guanadrel sulfate]	-0.472
CC[N+](C)(CC)CCOC(=O)C1c2ccccc2Oc2ccccc21 [Methantheline bromide]	-0.155
CO/N=C(\C(=O)N[C@@H]1C(=O)N2C(C(=O)O)=C(COC(N)=O)CS[C@H]12)c1ccco1 [Cefuroxime sodium salt]	-0.402

SMILES	whole-cell filipin (z-score)
O=C(OCC(O)CO)c1ccccc1Nc1ccnc2cc(Cl)ccc12 (configuration not stated) [Glafenine hydrochloride]	-1
C[C@@H]1NC(=O)NC1=O [Methylhydantoin-5-(L)]	-0.263
CC1(C)O[C@@H]2C[C@H]3[C@@H]4C[C@H](F)C5=CC(=O)CC[C@]5(C)[C@H]4[C@@H](O)C[C@]3(C)[C@]2(C(=O)CO)O1 [Flurandrenolide]	-0.173
C/C(=C(\CCOP(=O)(O)O)SC(=O)c1ccccc1)N(C=O)Cc1cnc(C)nc1N [Benfotiamine]	-0.469
CN1CCN(CCCN2c3ccccc3Sc3ccc(S(=O)(=O)N(C)C)cc32)CC1 [Thioproperazine dimesylate]	0.546
CN(C)CCOC(=O)C(c1ccccc1)C1(O)CCCC1 (configuration not stated) [Cyclopentolate hydrochloride]	0.119
Clc1cccc(Cl)c1NC1=NCCN1 [Clonidine hydrochloride]	-0.585
CCN(CC)CCc1nc(-c2ccccc2)no1 [Oxalamine citrate salt]	-0.277
N[C@H]1CONC1=O [(S)-(-)-Cycloserine]	-0.147
O=C(c1ccc(F)cc1)C1CCN(CCn2c(=O)[nH]c3ccccc3c2=O)CC1 [Ketanserin tartrate hydrate]	0.959
C[N+](C)(CCOc1ccccc1)Cc1ccccc1.O=C([O-])c1cc2ccccc2cc1O [Bephenium hydroxynaphthoate]	-0.383
O=C1CCc2ccc(OCCCCN3CCN(c4cccc(Cl)c4Cl)CC3)cc2N1 [Aripiprazole]	2.88
Nc1nc(F)nc2c1ncn2[C@@H]1O[C@H](CO)[C@@H](O)[C@@H]1O [Fludarabine]	0.904
CN1CCc2cccc3c2[C@H]1Cc1ccc(O)c(O)c1-3 [R(-) Apomorphine hydrochloride hemihydrate]	-0.55
C[C@]12CCC(=O)C=C1C=C[C@@H]1[C@@H]2CC[C@@]2(C)[C@H]1CC[C@@]21CCC(=O)O1 [Canrenone]	0.452
CN(C)[C@@H]1C(O)=C(C(N)=O)C(=O)[C@@]2(O)C(O)=C3C(=O)c4c(O)cccc4[C@@](C)(O)[C@H]3C[C@@H]12 [Tetracycline hydrochloride]	-0.872
